± gives the standard deviation of the averaged measurements.
Tests used:
DLD1 [1] = assay: cell viability (CellTiter-Glo) relative to plate median (fraction of plate median); higher = more viable cells; conditions: 5 µM; treatment time 24 h; reporter: 7TFP
Method in brief: (§1)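 Each entry is a luminescence signal normalised to the plate median, averaged over independent replicates. The replicate count was two, and the cells were colorectal cancer lines with stable lentiviral TCF/Wnt firefly luciferase reporters exposed to library compounds at a final 5 µM for 24 h. Firefly luciferase and CellTiterGlo were measured on parallel plates.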

HCT116 = assay: as above; conditions: 5 µM; treatment time 24 h; reporter: TCF4/Wnt
Method in brief: as §1

SW480 [2] = assay: as above; conditions: 5 µM; treatment time 24 h; reporter: 7TFP
Method in brief: as §1

DLD1 [3] = assay: TCF/Wnt firefly luciferase reporter signal relative to plate median (fraction of plate median); higher = higher Wnt reporter signal; conditions: 5 µM; treatment time 24 h; reporter: 7TFP
Method in brief: as §1

SW480 [4] = assay: as above; conditions: 5 µM; treatment time 24 h; reporter: 7TFP
Method in brief: as §1

SMILES | cell viability (DLD1 [1]) | cell viability (HCT116) | cell viability (SW480 [2]) | TCF/Wnt firefly luciferase reporter signal (DLD1 [3]) | TCF/Wnt firefly luciferase reporter signal (SW480 [4])
Cc1c(O)c(O)cc2c1CC=C1[C@@]2(C)CC[C@@]2(C)[C@@H]3C[C@](C)(C(=O)O)CC[C@]3(C)CC[C@]12C | 0.88 ± 0.082 | 0.981 ± 0.069 | 1.03 ± 0.045 | 0.863 ± 0.073 | 0.846 ± 0.079
C[C@@H]1C(=O)O[C@H]2[C@H]1CC[C@@]1(C)C=CC(=O)[C@@]3(C)O[C@@]213 [EPOXY (4,5alpha)-4,5-DIHYDROSANTONIN] | 0.995 ± 0.064 | 1.17 ± 0.071 | 1 ± 0.023 | 0.966 ± 0.09 | 0.902 ± 0.042
COC(=O)C(c1ccccc1)C1CCCCN1 (stereo not given) | 1.025 ± 0.0071 | 1.05 ± 0.064 | 1.01 ± 0.035 | 1.03 ± 0.021 | 1.04 ± 0.088
C/C=C(/C)C(=O)O[C@H]1CC[C@@]2(C)[C@@H]3CC[C@H]4[C@]5(O)C[C@H](O)[C@@]6(O)[C@@H](CN7C[C@@H](C)CC[C@H]7[C@@]6(C)O)[C@]5(O)C[C@]42O[C@]13O | 0.9805 ± 0.0064 | 0.892 ± 0.06 | 1.04 ± 0.064 | 1.16 ± 0.064 | 1.185 ± 0.0071
O=C([O-])Cc1ccccc1.[Na+] | 0.97 ± 0.0057 | 0.906 ± 0.1 | 0.971 ± 0.021 | 0.923 ± 0.04 | 0.896 ± 0.0042
N.N.[Cl][Pt][Cl] | 1.1 ± 0.11 | 1.07 ± 0.014 | 1.02 ± 0.014 | 0.939 ± 0.016 | 0.954 ± 0.08
O=C(O)c1cccc2nc3ccccc3nc12 [1-Phenazinecarboxylic acid] | 1.12 ± 0.16 | 1.05 | 1.32 ± 0.11 | 0.986 ± 0.091 | 1.03 ± 0.12
O=C(O)CC[N+](=O)[O-] [BOVINOCIDIN (3-nitropropionic acid)] | 0.951 ± 0.025 | 1.05 ± 0.042 | 0.986 ± 0.02 | 1.01 ± 0.042 | 1.05 ± 0.1
N#C/C(=C\c1ccc(O)cc1)C(=O)O [alpha-CYANO-4-HYDROXYCINNAMIC ACID] | 1.01 ± 0.014 | 1.04 ± 0.058 | 0.9385 ± 0.0078 | 0.996 ± 0.034 | 0.913 ± 0.033
CC1=C(O)C(=O)C=C2C1=CC=C1[C@@]2(C)CC[C@@]2(C)[C@@H]3C[C@](C)(C(=O)O)CC[C@]3(C)CC[C@]12C | 0.801 ± 0.11 | 0.837 ± 0.065 | 1 ± 0.012 | 0.863 ± 0.083 | 0.787 ± 0.12
C=C1[C@@H]2CCC3[C@@](CC[C@@H]4[C@H](C(=O)O)C[C@@H](O[C@@H]5O[C@H](CO)[C@@H](OS(=O)(=O)O)[C@H](OS(=O)(=O)O)[C@H]5OC(=O)CC(C)C)C[C@@]34C)(C2)[C@@H]1O (stereo not given in full) | 1 ± 0.093 | 1.04 ± 0.061 | 1.01 ± 0.054 | 1.03 ± 0.072 | 0.9585 ± 0.0064
COc1cc2c(cc1OC)[C@@H]1C(=O)c3ccc4c(c3O[C@@H]1CO2)CC(C(C)C)O4 (stereo not given in full) | 0.963 ± 0.11 | 0.685 ± 0.14 | 0.9715 ± 0.0092 | 0.84 ± 0.0042 | 0.842
C/C=C(/C)C(=O)O[C@H]1CC[C@@]2(C)[C@@H]3CC[C@H]4[C@]5(O)C[C@H](O)[C@@]6(O)[C@@H](CN7C[C@@H](C)CC[C@H]7[C@@]6(C)O)[C@]5(O)C[C@@]42O[C@]13O | 0.994 ± 0.037 | 0.995 ± 0.021 | 0.946 ± 0.017 | 0.952 ± 0.036 | 0.9235 ± 0.0078
NC(N)=NOCC[C@H](N)C(=O)O | 1.08 ± 0.092 | 1.03 ± 0.035 | 1.03 ± 0.035 | 1.05 ± 0.042 | 0.991 ± 0.013
CC(C)c1ccc2c(c1O)CC[C@H]1C3=C(CC[C@]21C)C(=O)OC3 | 1.1 ± 0.042 | 1.1 ± 0.099 | 1.09 | 1.04 ± 0.19 | 1.06
CC[C@H]1[C@@H]2C[C@H]3[C@@H]4N(C)c5ccccc5[C@]45C[C@@H]([C@@H]2[C@H]5O)N3[C@@H]1O | 0.898 ± 0.03 | 0.899 ± 0.1 | 0.95 ± 0.023 | 0.942 ± 0.0085 | 1.05 ± 0.05
O=[N+]([O-])O[C@H]1CO[C@H]2[C@@H]1OC[C@H]2O[N+](=O)[O-] | 1 | 1.07 ± 0.014 | 1.05 ± 0.028 | 1.02 ± 0.11 | 1.11
CC(=O)Oc1c2c(c(CC=C(C)C)c3c1C(=O)C1=C[C@@H]4CC5C(C)(C)OC(C/C=C(\C)C(=O)O)(C4=O)[C@@]15O3)OC(C)(CCC=C(C)C)C=C2 (stereo not given in full) | 0.809 ± 0.046 | 0.933 ± 0.047 | 0.913 ± 0.08 | 0.706 ± 0.067 | 0.814 ± 0.26
CC(=O)O[C@H]1C(=O)[C@@]2(C)[C@H]([C@H](OC(=O)c3ccccc3)[C@]3(O)C[C@H](O)C(C)=C1C3(C)C)[C@]1(OC(C)=O)CO[C@@H]1C[C@@H]2O | 0.951 ± 0.013 | 1.04 ± 0.021 | 0.9845 ± 0.0078 | 0.95 ± 0.028 | 0.887 ± 0.076
CCNc1nc(Cl)nc(NCC)n1 | 0.955 ± 0.028 | 1.065 ± 0.0071 | 1.02 ± 0.03 | 0.9375 ± 0.005 | 0.886 ± 0.034
CCCCCCCCCc1ccc(O)cc1 | 1.03 ± 0.028 | 0.999 ± 0.016 | 0.946 ± 0.0071 | 1.19 ± 0.092 | 1.17 ± 0.05
C=C(C)[C@@H]1CC[C@]2(C(=O)O[C@@H]3O[C@H](CO[C@@H]4O[C@H](CO)[C@@H](O[C@@H]5O[C@@H](C)[C@H](O)[C@@H](O)[C@H]5O)[C@H](O)[C@H]4O)[C@@H](O)[C@H](O)[C@H]3O)CC[C@]3(C)[C@H](C[C@H]4OC(=O)C[C@@H](O)[C@]5(C)[C@@H]4[C@@]3(C)CC[C@H]5C(=C)C)[C@@H]12 [Chiisanoside (5)] | 0.873 ± 0.16 | 0.958 ± 0.074 | 0.945 ± 0.059 | 0.817 ± 0.059 | 0.948 ± 0.12
C=C[C@@H]1C2=CCOC(=O)C2=CO[C@H]1O[C@@H]1O[C@H](CO)[C@@H](O)[C@H](O)[C@H]1O | 0.971 ± 0.098 | 0.9495 ± 0.0078 | 1.03 | 0.923 ± 0.12 | 0.926 ± 0.034
CC(C)Nc1nc(Cl)nc(NC(C)C)n1 | 1.02 ± 0.049 | 0.952 ± 0.0014 | 0.949 ± 0.025 | 0.973 ± 0.038 | 0.944 ± 0.018
COc1ccc(C(=O)O[C@H]2CC[C@@]3(C)[C@@H]4CC[C@H]5[C@]6(O)C[C@H](O)[C@@]7(O)[C@@H](CN8C[C@@H](C)CC[C@H]8[C@@]7(C)O)[C@]6(O)C[C@@]53O[C@]24O)cc1OC | 0.98 ± 0.043 | 0.942 ± 0.083 | 1.02 ± 0.099 | 1.03 ± 0.14 | 1.05 ± 0.087
CNC(C)C(O)c1ccccc1 (stereo not given) | 1.08 ± 0.021 | 1.09 ± 0.014 | 1.07 ± 0.042 | 1.1 ± 0.078 | 0.905 ± 0.071

Reference: the supplement of paper PMC6522484
